In PubChem BioAssay (NCI):
Values joined by “and” are separate entries in the source; they are usually repeats but may differ in a detail not shown here. Identical values can stand only once. About 83,000 compounds went through this panel and 20% of them were active in at least one assay; those are over-represented in the sample as a whole.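 Treatment: one concentration, 48 hours, 96-well format. Scoring: percent growth, with anything below 10 considered active.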 Unmarked numbers belong to inactive results. Active and inactive are the calls of the source.

tested on: MDA-MB-468 breast; assay: NCI-60 one-dose screen, 48 h (100 = growth as untreated, 0 = no growth, -100 = all killed); details: 10 µM unless noted

Q: For O=P(O)(O)OCC1OC(n2cnc3c(NCc4ccco4)ncnc32)C(O)C1O (stereo not given), which growth is on record?
A: Its growth is -67% (active).

Q: For Oc1ccc(N=Nc2ccc(N=Nc3ccccc3)cc2)cc1, which growth is on record?
A: The growth was 83.1%.

Q: How did the growth turn out when Cc1ccc(-n2cc(-c3ccccc3)c3c2N=NN2CCN=C32)cc1 was run?
A: The growth was 103%.

Q: Which growth does the source give for COc1ccc(-c2csc(NC(=O)c3cc(OC)c(OC)c(OC)c3)n2)cc1 here?
A: The growth was 86.8%.

Q: COc1ccc(C(=O)N2NC(=O)/C(=C/c3ccc(Br)cc3)N=C2c2ccccc2)cc1 was tested. Which growth did it give?
A: Its growth is 91.8%.

Q: With COC(=O)Nc1ccc2ccc3c(NC(=O)OC)ccc4ccc1c2c43 (tested in a mixture with another compound) as the compound, how does the growth read?
A: The growth was 40.9%.

Q: NC(=O)c1c(NC(=O)c2ccc3c(c2)OCO3)sc2c1CCC(=O)C2 was tested. Which growth did it give?
A: The growth was -35.3% (active).

Q: How did the growth turn out when CC(C)(C)n1cc(-c2ccnc(NCCNS(=O)(=O)c3ccc(C(F)(F)F)cc3)c2)c(-c2ccccc2)n1 was run?
A: The growth was 89.1%.

Q: How did the growth turn out when Clc1ccc(SSc2ccc(Cl)cc2)cc1 was run?
A: Its growth is 95.7% and 95.5%.

Q: Which growth does the source give for CC1(c2ccc(Br)cc2)NC(=O)NC1=O (stereo not given) here?
A: The growth was 110%.

Q: Which growth does the source give for CCC[C@H](N[C@@H](C)C(=O)N1[C@H](C(=O)O)C[C@@H]2CCCC[C@@H]21)C(=O)OCC here?
A: The growth was 101%.

Q: Which growth does the source give for COc1c(B(O)O)cccc1-c1nc2c(F)cc3n[nH]c(C)c3c2c2c1CCCC2 here?
A: The growth was -7.26% (active).

Q: With COc1cc([C@@H]2c3cc4c(cc3C(O[C@@H]3O[C@@H]5CO[C@@H](c6cccs6)OC5[C@H](O)[C@H]3O)C3COC(=O)[C@@H]32)OCO4)cc(OC)c1O (stereo not given in full) as the compound, how does the growth read?
A: Its growth is -58.9% (active).

Q: COC(=O)C1=Nc2ccc(F)cc2/C1=C/c1sc(=S)[nH]c1O was tested. Which growth did it give?
A: Its growth is 13.4%.

Q: With O=c1c2cc(F)ccc2sc2c(NCCCN3CCCC3)nc3ccccc3c12 as the compound, how does the growth read?
A: Its growth is -13.7% (active).

Q: With NC(N)=Nc1ccc(Oc2cccc(Nc3ccc(Cl)c(C(F)(F)F)c3)c2)cn1 as the compound, how does the growth read?
A: Its growth is -84.4% (active).

Q: FC(F)(F)Oc1cccc(-c2cnc3ccc(-c4ccncc4)nn23)c1 was tested. Which growth did it give?
A: Its growth is -10.5% (active).

Q: COc1ccc2c(O)c(/C=C3\N=Nc4ccccc43)oc2c1C[C@H]1CCNC[C@H]1F was tested. Which growth did it give?
A: The growth was 75.6%.

Q: Which growth does the source give for COc1ccc(NC(=O)CSc2nnc(-c3cc(-c4ccc(S(N)(=O)=O)cc4)nc4ccccc34)n2-c2ccccc2)cc1 here?
A: Its growth is 86.4%.

Q: For NC(=O)c1n[nH]n2c1nc(=O)c1c3c(sc12)CCCC3, which growth is on record?
A: Its growth is 120%.

Q: How did the growth turn out when COc1ccc(-c2cnnn2-c2nonc2-n2cccc2)cc1OC was run?
A: Its growth is 40.1%.

Q: CCCCCCCCCCN=C(N)N=C(N)N was tested. Which growth did it give?
A: The growth was -12.9% (active).

Q: With CC(C)OCC(CCl)OC(=O)Nc1ccccc1 (stereo not given) as the compound, how does the growth read?
A: The growth was 112%.

Q: For Oc1ccc(-c2[nH]c3ccccc3c2-c2nc3ccccc3o2)cc1, which growth is on record?
A: The growth was 26.1%.

Q: Which growth does the source give for Cn1c2ccc(Br)cc2c2c3c(c4c5cc(F)ccc5oc4c21)C(=O)N(O)C3=O here?
A: Its growth is 108%.

Q: Which growth does the source give for CC12CCC(C(=O)CC1=O)C2(C)C (stereo not given) here?
A: The growth was 99.3%.

Q: How did the growth turn out when Brc1ccc2[nH]cc(-c3nonc3-c3c[nH]c4ccccc34)c2c1 was run?
A: Its growth is 62.9%.

Q: For COc1ccc(C(O)c2cc3c(N)c(C(=O)Nc4cccc(Cl)c4)sc3nc2C)cc1 (stereo not given), which growth is on record?
A: Its growth is 22.4%.

Q: For COC1=C(C)C(=O)c2c(c(CCCl)c3n2CCC3OC(C)=O)C1=O (stereo not given), which growth is on record?
A: Its growth is 85.5%.

Q: For CN1CCN(c2ccc(Nc3ncc(C(N)=O)c(NCCCNC(=O)C4CCC4)n3)cc2)CC1, which growth is on record?
A: Its growth is 6.58% (active).

Q: How did the growth turn out when CSCCCNC(=O)c1ccc2c(c1)/C(=C/c1[nH]c(C)cc1C)C(=O)N2 was run?
A: Its growth is 42.7%.

Q: How did the growth turn out when Cc1nn(-c2ccc(Cl)cc2)c2nc3c(nc12)C(=O)c1ccccc1-3 was run?
A: Its growth is 49.2%.

Q: With c1ccc(-c2nc(Nc3ccc(-c4nc5ccccc5[nH]4)cc3)nc(N3CCOCC3)n2)cc1 as the compound, how does the growth read?
A: Its growth is -62.7% (active).

Q: With Clc1cccc(Cc2cn3cc(-c4ccccc4)nc3s2)c1 as the compound, how does the growth read?
A: Its growth is 44.3%.

Q: COc1cc(-c2n/c(=C\c3c(O)[nH]c4ccc(Cl)cc34)cc3c2=Nc2ccccc2-3)ccc1F was tested. Which growth did it give?
A: The growth was -7.14% (active).

Q: For CN(C)CCCOc1cccc(NC2=C(Cl)C(=O)C(Nc3cccc(OCCCN(C)C)c3)=C(Cl)C2=O)c1, which growth is on record?
A: The growth was -57.3% (active).

Q: How did the growth turn out when O=C1NC(=O)C(c2ccc(Cl)cc2Cl)N1 (stereo not given) was run?
A: The growth was 106%.

Q: How did the growth turn out when N#Cc1c(-c2ccccc2)cc(-c2ccccc2)n(CCCCC(=O)O)c1=O was run?
A: The growth was 89.1%.

Q: COc1ccc(/C=C2/CN(CCC#N)C/C(=C\c3ccc(OC)cc3)C2=O)cc1 was tested. Which growth did it give?
A: Its growth is -28% (active).

Q: Which growth does the source give for CC(C)CCN(CCCNc1c2c(nc3ccccc13)CCCC2)CCC(C)C here?
A: Its growth is 57.2%.
